Assay outcomes from PubChem BioAssay.
rCAG binder: binders of r(CAG) RNA repeats, primary screen, biochemical, fluorescence | inhibition, % at 3 µM | AID 651821, 2012 | r(CAG) RNA repeat, TO-PRO-1 dye displacement fluorescence | 370,000 tested, 1.3% active;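 active = inhibition above the plate cutoff, the mean of all test compounds on that plate plus 3 SD, cut at about 35% in these data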;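 note: 0% = DMSO alone and 100% = 100 µM mitoxantrone as full dye displacement; higher means more dye released from RNA so lower well fluorescence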
ADAM10 inh: human ADAM10 inhibitors, primary screen, biochemical, QFRET, HTS | recombinant ADAM10, EDANS/DABCYL FRET peptide cleavage, 3 h | Disintegrin and metalloproteinase domain-containing protein 10 (Homo sapiens), O14672 | 370,000 tested, 0.62% active | inhibition, % at 7 µM;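 active = inhibition above a per-campaign cutoff equal to the mean of compounds falling between control-based bounds plus 3 SD, cut at about 20% in these data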;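 note: 0% = DMSO wells while the 100% control is not disclosed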
AHR act: AHR activators, primary screen, cell-based, luminescence, luciferase reporter, human; AHR-responsive luciferase reporter cells; activation, % at 5 µM; 320,000 tested, 2.5% active; AID 2796, 2010; in the data active = activation above about 47%;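 note: 0% = vehicle wells and 100% = reference agonist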
ADAM17 inh: ADAM17 inhibitors, primary screen, biochemical, QFRET | recombinant ADAM17, EDANS/DABCYL FRET peptide cleavage | inhibition, % at 6.95 µM | 370,000 tested, 0.83% active;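 active = inhibition above the mean of compounds lying between control limits plus 3 SD, set per campaign, cut at about 8.5% in these data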;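 note: 0% = DMSO-only wells as the low control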
KLK7 zymogen act: proKLK7 zymogen activators, primary screen, biochemical, fluorescence intensity. Kallikrein-7 (Homo sapiens), P49862. purified proKLK7, EDANS-DABCYL substrate fluorescence; 100% is mature enzyme control, 0% vehicle. activation, % at 7 µM. 370,000 tested, 0.9% active. AID 652039, 2013;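 active = activation above the mean of all tested compounds plus 3 SD, computed per campaign excluding outliers beyond control limits, cut at about 13% in these data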
Target sequence (P49862 whole entry, looked up): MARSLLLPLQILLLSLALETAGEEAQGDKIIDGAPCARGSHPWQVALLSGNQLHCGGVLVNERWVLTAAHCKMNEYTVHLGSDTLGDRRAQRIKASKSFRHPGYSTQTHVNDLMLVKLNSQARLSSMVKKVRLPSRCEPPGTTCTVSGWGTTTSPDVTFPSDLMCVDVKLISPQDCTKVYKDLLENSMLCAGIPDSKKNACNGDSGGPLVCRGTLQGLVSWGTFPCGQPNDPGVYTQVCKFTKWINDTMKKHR
NR3A LBD binder: binders of NR3A ligand-binding domain, primary screen, biophysical, differential scanning fluorimetry, uHTS; Glutamate receptor ionotropic, NMDA 3A (GRIN3A) ligand-binding domain; NR3A LBD differential scanning fluorimetry, Tm shift; 0% = protein alone, 100% = glycine-bound protein; Tm shift relative to glycine control, % at 25 µM; 340,000 tested, 2.5% active; AID 1259313, 2017;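 active = melting temperature shift of at least 10% of the positive control shift, at one fixed dose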
proKLK7 act conf: proKLK7 zymogen activators, confirmation, biochemical, fluorescence intensity, triplicate; purified proKLK7, EDANS-DABCYL substrate fluorescence; scaled: vehicle 0, mature enzyme 100; 3,200 tested, 68% active; shares compounds with KLK7 zymogen act; activation, % at 7 µM;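 active = activation, as change over the incubation, above the mean of all tested compounds plus 3 SD, cut at about 13% in these data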
EDANS interfere: EDANS-DABCYL substrate optical interference, artefact control for kallikrein-7 zymogen activator project, biochemical, fluorescence intensity, high throughput. AID 686952, 2013. shares compounds with KLK7 zymogen act. no enzyme, 4 h; solvent 0%, active enzyme control 100%. activation, % at 7 µM. 3,200 tested, 80% active;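 active = activation above the all-compound mean plus 3 SD, ignoring values outside control-based bounds, cut at about 4.8% in these data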;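 note: value is the 4 h activation minus the activation read at time zero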
Numbers without * were called inactive. An excerpt weighted towards active compounds, which were near 7% of everything screened.

`CC(=O)C1=C(C)N(Cc2ccc(F)cc2)C(=S)NC1c1ccc(Br)cc1` (centres undefined) gave rCAG binder 2, ADAM10 inh 10, ADAM17 inh 7 and KLK7 zymogen act 0.
Screening Cc1c(C)c2c(OCC(=O)NCC(=O)NCC(=O)O)cc3c(c2oc1=O)CCC(C)(C)O3 returned rCAG binder 5, ADAM10 inh inactive, AHR act 2, ADAM17 inh inactive, KLK7 zymogen act 57*, NR3A LBD binder 1, proKLK7 act conf 79* and EDANS interfere 79*.
For CC1(C)S[C@@H]2[C@H](NC(=O)[C@H](N)c3ccccc3)C(=O)N2[C@H]1C(=O)OC1OC(=O)c2ccccc21 (some centres undefined) the results were rCAG binder 5, ADAM10 inh inactive, AHR act 1, ADAM17 inh inactive, KLK7 zymogen act 16*, NR3A LBD binder 1, proKLK7 act conf 6 and EDANS interfere 4.6*.
`COc1cccc2[nH]c3c(N4CCC5(CC4)OCCO5)ncnc3c12` gave rCAG binder -4, ADAM10 inh inactive, AHR act 37, ADAM17 inh inactive, KLK7 zymogen act 39*, NR3A LBD binder -1, proKLK7 act conf 38* and EDANS interfere 45*.
Cn1ccc2c(-c3cccc(C=O)c3)cc3c(c21)C1CCC3O1 (centres undefined) was read as rCAG binder 3, ADAM10 inh -18, ADAM17 inh -1, KLK7 zymogen act 17*, proKLK7 act conf 15* and EDANS interfere 14*.
`Cc1cc(C(=O)COc2ccc3ccc(=O)oc3c2)c(C)n1Cc1cccs1` gave rCAG binder 3, ADAM10 inh inactive, AHR act 3, ADAM17 inh -267, KLK7 zymogen act 78*, NR3A LBD binder -2, proKLK7 act conf 73* and EDANS interfere 89*.
CCCCN(CC)Cc1c(O)ccc2c3c(c(=O)oc12)CCC3 was read as rCAG binder 0, ADAM10 inh inactive, AHR act 11, ADAM17 inh inactive, KLK7 zymogen act 62*, NR3A LBD binder -2, proKLK7 act conf 68* and EDANS interfere 72*.
For Cc1ccc(C)c(C2NC(=O)c3ccccc3N2)c1 (centres undefined) the results were rCAG binder 1, ADAM10 inh inactive, AHR act 2, ADAM17 inh -398, KLK7 zymogen act 36*, NR3A LBD binder 2, proKLK7 act conf 24* and EDANS interfere 21*.
Screening CC(=O)N1CCC2(CC1)CC(=O)c1cc(OCC(=O)NCc3ccco3)ccc1O2 returned rCAG binder 3, ADAM10 inh inactive, AHR act 1, ADAM17 inh -340, KLK7 zymogen act 28*, NR3A LBD binder 1, proKLK7 act conf 48* and EDANS interfere 49*.
For CCCC[C@@H]1C(=O)N2N=Cc3cc4ccccc4cc3[C@H]2N2N=Cc3cc4ccccc4cc3[C@@H]12 the results were rCAG binder 12, ADAM10 inh -69, ADAM17 inh -24 and KLK7 zymogen act -4.
For O=C(C(=O)N1CCC(CNS(=O)(=O)c2cccc(C(F)(F)F)c2)CC1)c1cc2ccccc2o1 the results were rCAG binder 3, ADAM10 inh 8, ADAM17 inh 2 and KLK7 zymogen act 0.
`COc1ccccc1N1C(=O)S/C(=C\c2cc(C)n(C)c2C)C1=O` gave rCAG binder 5, ADAM10 inh 1, AHR act -14, ADAM17 inh 1, KLK7 zymogen act 24*, NR3A LBD binder 0, proKLK7 act conf 32* and EDANS interfere 80*.
For Cc1cc2oc(=O)c3c(c2cc1OC(=O)c1ccco1)CCCC3 the results were rCAG binder 1, ADAM10 inh -7, AHR act 1, ADAM17 inh -4, KLK7 zymogen act 1 and NR3A LBD binder 0.
COc1cc(C2Nc3ccccc3C(=O)N2c2ccccc2OC)ccc1O (centres undefined) was read as rCAG binder 1, ADAM10 inh -251, AHR act 3, ADAM17 inh -79, KLK7 zymogen act 13*, NR3A LBD binder -1, proKLK7 act conf 15* and EDANS interfere 17*.
Screening Nc1c(Cl)cc(Cl)cc1C(=O)OCC(=O)NC1CC1 returned rCAG binder 0, ADAM10 inh inactive, AHR act 5, ADAM17 inh -479, KLK7 zymogen act 22*, NR3A LBD binder -1, proKLK7 act conf 36* and EDANS interfere 33*.
`COC(=O)c1ccc(C(=O)Nc2ccc3nc(-c4cccnc4)[nH]c3c2)cc1` gave rCAG binder -3, ADAM10 inh -6, AHR act -3, ADAM17 inh -2, KLK7 zymogen act 20*, NR3A LBD binder 4, proKLK7 act conf -14 and EDANS interfere -13.
Screening CC(C)OCCCn1c(SCC(=O)Nc2ccccc2C(F)(F)F)nc2nccnc2c1=O returned rCAG binder -7, ADAM10 inh -4, AHR act -2, ADAM17 inh -3, KLK7 zymogen act 0 and NR3A LBD binder 0.
`O=C(Nc1ncccn1)c1ccc([N+](=O)[O-])o1` gave rCAG binder 0, ADAM10 inh inactive, AHR act 6, ADAM17 inh -166, KLK7 zymogen act 817*, NR3A LBD binder 1, proKLK7 act conf 834* and EDANS interfere 835*.
C[C@H](CO)N1C[C@H](C)[C@@H](CN(C)S(=O)(=O)c2ccc(F)cc2)Oc2c(NC(=O)CCC(F)(F)F)cccc2C1=O was read as rCAG binder -5, ADAM10 inh 2, AHR act -1, ADAM17 inh 1, KLK7 zymogen act 0 and NR3A LBD binder 1.
COc1cc(NC(=O)c2ccc3c(SCC(=O)O)c4c(nc3c2)CCCC4)cc(OC)c1OC was read as rCAG binder 6, ADAM10 inh 0, AHR act -1, ADAM17 inh -1, KLK7 zymogen act 0 and NR3A LBD binder -3.
`Cc1ccc(CCNC(=O)Cc2ccc(NC3=NC4CS(=O)(=O)CC4S3)cc2)cc1` (centres undefined) gave rCAG binder 2, ADAM10 inh 4, AHR act -1, ADAM17 inh 0, KLK7 zymogen act 0 and NR3A LBD binder -2.
